Experiment [1] in a line: binders of probe aFSTL3 on microarray, primary screen, stem cell growth factor project, biochemical, small-molecule microarray, fluorescence 635/667 (AID 1064).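 Also: measures binding of the biotinylated anti-FSTL3 antibody to printed compounds.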 The conditions noted are these: higher = more signal.
Experiment [2] in a line: binders from COS7 lysate, DM2A8 probe, primary screen, torsin A project, cell lysate, small-molecule microarray, fluorescence 635/667 (AID 1065). The settings on record: higher = more signal, COS7 lysate expressing mutant human TOR1A.
Experiment [3] is described as follows: binders of probe aFGF2 on microarray, primary screen, stem cell growth factor project, biochemical, small-molecule microarray, fluorescence 635/667 (AID 1067).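 Also: measures binding of biotinylated aFGF2 protein to printed compounds on slides; z-score merges feature fluorescence and signal-to-noise across triplicate slides.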 The settings on record: higher = more signal.
The nature of experiment [4]: binders of probe aFGF10 on microarray, primary screen, stem cell growth factor project, biochemical, small-molecule microarray, fluorescence 635/667 (AID 1071).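 Also: score merges 667 nm spot intensity and signal to noise from triplicate slides.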 The settings on record: higher = more signal.
In experiment [5] the target is Neurogenic locus notch homolog protein 2 (Homo sapiens) (UniProt Q04721). The experiment in a line: Notch2 binders on small-molecule microarrays, primary screen, biochemical, small-molecule microarray, 635 nm fluorescence, stem cell growth factors (AID 1073). The conditions noted are these: Notch2 binding, higher = more signal.
Neurogenic locus notch homolog protein 2 (Homo sapiens), sequence (Q04721 whole entry, looked up, canonical isoform): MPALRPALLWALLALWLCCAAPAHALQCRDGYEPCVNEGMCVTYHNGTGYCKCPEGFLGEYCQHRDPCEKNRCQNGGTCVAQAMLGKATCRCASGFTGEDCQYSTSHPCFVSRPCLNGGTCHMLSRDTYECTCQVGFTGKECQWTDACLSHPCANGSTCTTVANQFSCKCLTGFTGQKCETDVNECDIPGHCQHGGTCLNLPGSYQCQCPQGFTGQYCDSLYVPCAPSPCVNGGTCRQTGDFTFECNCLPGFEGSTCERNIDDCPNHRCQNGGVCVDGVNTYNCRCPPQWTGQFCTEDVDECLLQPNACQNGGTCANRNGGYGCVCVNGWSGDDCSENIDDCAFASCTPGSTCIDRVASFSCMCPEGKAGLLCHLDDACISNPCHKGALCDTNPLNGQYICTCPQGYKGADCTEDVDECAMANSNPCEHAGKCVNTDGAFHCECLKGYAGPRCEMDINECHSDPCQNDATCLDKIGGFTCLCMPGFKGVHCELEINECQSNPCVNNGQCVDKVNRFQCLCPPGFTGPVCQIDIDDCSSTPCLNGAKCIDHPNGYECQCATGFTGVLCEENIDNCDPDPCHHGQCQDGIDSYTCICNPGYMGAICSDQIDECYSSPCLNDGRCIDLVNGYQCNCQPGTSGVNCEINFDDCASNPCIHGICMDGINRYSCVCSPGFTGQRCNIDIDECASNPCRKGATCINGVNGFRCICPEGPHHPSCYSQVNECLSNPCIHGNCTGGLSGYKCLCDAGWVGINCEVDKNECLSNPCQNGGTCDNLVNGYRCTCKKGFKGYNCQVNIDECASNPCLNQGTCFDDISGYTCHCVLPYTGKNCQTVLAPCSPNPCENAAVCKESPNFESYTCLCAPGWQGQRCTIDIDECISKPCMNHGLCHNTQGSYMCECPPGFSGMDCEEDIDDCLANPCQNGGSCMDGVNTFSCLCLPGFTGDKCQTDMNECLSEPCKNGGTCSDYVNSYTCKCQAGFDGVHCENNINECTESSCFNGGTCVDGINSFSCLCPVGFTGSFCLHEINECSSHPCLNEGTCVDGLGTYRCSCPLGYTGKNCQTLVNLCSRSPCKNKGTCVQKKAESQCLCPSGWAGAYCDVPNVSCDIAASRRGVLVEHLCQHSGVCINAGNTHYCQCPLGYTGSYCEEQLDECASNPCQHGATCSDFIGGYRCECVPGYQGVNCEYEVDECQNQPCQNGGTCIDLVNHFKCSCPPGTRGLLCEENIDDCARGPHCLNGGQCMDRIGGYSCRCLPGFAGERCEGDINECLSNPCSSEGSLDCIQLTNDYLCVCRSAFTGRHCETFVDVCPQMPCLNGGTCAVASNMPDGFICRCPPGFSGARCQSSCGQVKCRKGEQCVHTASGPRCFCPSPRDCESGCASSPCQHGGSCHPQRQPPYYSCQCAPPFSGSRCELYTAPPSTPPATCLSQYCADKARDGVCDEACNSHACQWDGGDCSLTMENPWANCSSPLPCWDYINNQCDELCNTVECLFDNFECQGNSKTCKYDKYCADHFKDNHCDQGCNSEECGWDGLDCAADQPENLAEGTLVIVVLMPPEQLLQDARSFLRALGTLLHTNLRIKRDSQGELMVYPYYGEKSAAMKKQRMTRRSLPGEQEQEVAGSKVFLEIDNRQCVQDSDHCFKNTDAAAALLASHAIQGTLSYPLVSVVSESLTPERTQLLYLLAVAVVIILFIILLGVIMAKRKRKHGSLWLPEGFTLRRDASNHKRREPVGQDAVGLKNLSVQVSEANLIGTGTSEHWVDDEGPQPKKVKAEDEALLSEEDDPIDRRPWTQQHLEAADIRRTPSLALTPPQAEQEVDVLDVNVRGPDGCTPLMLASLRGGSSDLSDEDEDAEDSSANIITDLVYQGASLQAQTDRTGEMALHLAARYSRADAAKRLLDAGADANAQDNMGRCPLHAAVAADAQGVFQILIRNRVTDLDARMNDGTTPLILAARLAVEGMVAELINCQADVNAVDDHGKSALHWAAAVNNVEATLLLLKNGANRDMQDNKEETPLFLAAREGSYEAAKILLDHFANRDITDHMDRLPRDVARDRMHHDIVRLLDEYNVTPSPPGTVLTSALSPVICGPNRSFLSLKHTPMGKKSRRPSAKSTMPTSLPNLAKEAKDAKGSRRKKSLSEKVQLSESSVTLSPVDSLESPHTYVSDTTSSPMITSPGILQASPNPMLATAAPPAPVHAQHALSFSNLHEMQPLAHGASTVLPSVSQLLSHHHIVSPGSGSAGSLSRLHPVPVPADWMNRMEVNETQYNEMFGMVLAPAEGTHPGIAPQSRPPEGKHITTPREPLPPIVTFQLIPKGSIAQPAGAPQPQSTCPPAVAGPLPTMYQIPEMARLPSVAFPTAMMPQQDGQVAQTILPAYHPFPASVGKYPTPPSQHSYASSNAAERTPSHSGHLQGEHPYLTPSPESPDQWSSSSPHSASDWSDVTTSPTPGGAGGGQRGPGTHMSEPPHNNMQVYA
Experiment [6] concerns the target Pro-neuregulin-1, membrane-bound isoform (Homo sapiens) (UniProt Q02297). The experiment is described as follows: NRG1 binders on small-molecule microarrays, primary screen, psychiatric disease protein project, biochemical, small-molecule microarray, fluorescence 635/667 (AID 1075).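 Also: score combines 667 nm spot fluorescence with signal to noise.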 The settings on record: NRG1 binding, 635 nm fluorescence, higher = more signal.
Experiment [7] relates to Neuregulin-1 EGF-like domain. The experiment in a line: binders of neuregulin-1 EGF-like domain, primary screen, biochemical, small-molecule microarray, 635 nm fluorescence (AID 1081).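 Also: binding of the protein to compounds printed on small-molecule microarray slides.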 The conditions noted are these: small-molecule microarray binding, higher = more signal.
The nature of experiment [8]: FRG1 promoter luciferase signal modulators, primary screen, FRG1 inhibition for FSHD, cell-based, C2C12 myotubes, firefly/Renilla luciferase, luminescence (AID 1084). The conditions noted are these: higher = more signal, called active from +8 up or from −8 down.
Experiment [9] in a line: binders of probe aFST on microarray, primary screen, stem cell growth factor project, biochemical, small-molecule microarray, fluorescence 635/667 (AID 1086).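 Also: score merges 667 nm fluorescence with signal-to-noise of each printed compound spot.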 The conditions noted are these: higher = more signal.
A short description of experiment [10]: binders of probe aHhip on microarray, primary screen, stem cell growth factor project, biochemical, small-molecule microarray, fluorescence 635/667 (AID 1087).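 Also: score merges spot fluorescence at 667nm with spot signal to noise ratio.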 The conditions noted are these: higher = more signal.
Experiment [11] concerns PRMT1 (protein arginine N-methyltransferase 1). The experiment is described as follows: PRMT1 binders on small-molecule microarrays, primary screen, biochemical, small-molecule microarray, 635 nm fluorescence (AID 1088).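 Also: binding of Prmt1 protein to compounds spotted on small-molecule microarray slides.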 The conditions noted are these: small-molecule microarray binding, higher = more signal.
Experiment [12] can be described thus: yeast growth modulation, basal conditions, primary screen, YJM789 clinical isolate, OD600, 24 h (AID 1089).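 Also: growth of clinical yeast isolate S. cerevisiae YJM 789 seeded 1000 cells per well; test concentration not given here.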 The conditions noted are these: S. cerevisiae YJM789 growth, higher = more signal, called active from +8 up or from −8 down.
Experiment [13] is described as follows: fission yeast growth modulation, primary screen, strain 972, OD600, 24 h, no modulator (AID 1090).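 Also: basal condition with compound alone and no growth modifier present; test concentration not given here.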 The settings on record: S. pombe 972 growth, higher = more signal, called active from +8 up or from −8 down.
Experiment [14] in a line: S. cerevisiae growth modulation with rapamycin, primary screen, strain BY4716, OD600, 96 h (AID 1091). Also: test concentration not given here. The conditions noted are these: higher = more signal, called active from +8 up or from −8 down.
In experiment [15] the target is Torsin-1A-interacting protein 2 (Homo sapiens) (UniProt Q8NFQ8). The experiment in a line: LULL1 binders on small-molecule microarray, primary screen, cell lysate, human LULL1 lysate, 635/667 nm fluorescence (AID 1092).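 Also: probe is lysate of COS7 cells overexpressing human LULL1; score merges per-feature 667 nm fluorescence with signal-to-noise.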 The conditions noted are these: hLULL1 lysate binding, 635 nm fluorescence, higher = more signal.
Torsin-1A-interacting protein 2 (Homo sapiens), sequence (Q8NFQ8 whole entry, looked up): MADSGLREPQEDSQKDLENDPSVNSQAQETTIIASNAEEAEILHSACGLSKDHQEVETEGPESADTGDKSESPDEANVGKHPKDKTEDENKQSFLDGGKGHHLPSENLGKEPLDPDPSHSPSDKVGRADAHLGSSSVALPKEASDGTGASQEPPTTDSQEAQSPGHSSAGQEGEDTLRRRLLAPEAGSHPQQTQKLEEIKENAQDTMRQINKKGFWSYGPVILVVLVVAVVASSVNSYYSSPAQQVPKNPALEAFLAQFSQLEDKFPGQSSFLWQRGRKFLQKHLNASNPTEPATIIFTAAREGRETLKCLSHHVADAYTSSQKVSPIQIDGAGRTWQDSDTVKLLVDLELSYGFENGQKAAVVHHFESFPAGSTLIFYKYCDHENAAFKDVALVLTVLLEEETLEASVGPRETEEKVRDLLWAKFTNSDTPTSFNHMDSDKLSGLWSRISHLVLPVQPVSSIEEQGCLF
Experiment [16] is described as follows: E. coli growth modulation, two-sided OD650, primary screen, E. coli filamentation project, strain DRC41, 24 h (AID 1093).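 Also: MC1000 strain lacking acrAB efflux and sulA so SOS filamentation is blocked; test concentration not given here.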 The settings on record: OD650, 24 h, higher = more signal, called active from +8 up or from −8 down.
The nature of experiment [17]: small-molecule microarray binders of probe aLefty2, primary screen, biochemical, biotinylated probe, 635/667 nm fluorescence (AID 1094).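 Also: score merges spot fluorescence near 667 nm with spot signal-to-noise ratio.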 The conditions noted are these: higher = more signal.
The test system of experiment [18] is Noggin (protein binding on small-molecule microarray). The experiment is described as follows: Noggin binders on small-molecule microarray, primary screen, biochemical, 635/667 nm fluorescence (AID 1095).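 Also: score merges 667 nm feature fluorescence with signal to noise over triplicate slides.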 The settings on record: 635 nm fluorescence, higher = more signal.
Experiment [19] addresses Neurogenic locus notch homolog protein 3 (Homo sapiens) (UniProt Q9UM47). The experiment is described as follows: NOTCH3 binders on small-molecule microarray, primary screen, biochemical, 635/667 nm fluorescence (AID 1096). The conditions noted are these: NOTCH3 binding, 635 nm fluorescence, higher = more signal.
A short description of experiment [20]: small-molecule microarray binders of probe aEGFR, primary screen, biochemical, biotinylated probe, 635/667 nm fluorescence (AID 1097).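 Also: probe is a biotinylated anti-EGFR antibody binding compounds printed on slides; score combines fluorescence near 667 nm and signal to noise of each spot.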 The conditions noted are these: higher = more signal.

Each structure is given as a SMILES string. The source made the active and inactive calls.

Here are results for 5 compounds from PubChem BioAssay.

Pro-neuregulin-1, membrane-bound isoform (Homo sapiens), sequence (Q02297 whole entry, looked up, the tested form may be a part, canonical isoform): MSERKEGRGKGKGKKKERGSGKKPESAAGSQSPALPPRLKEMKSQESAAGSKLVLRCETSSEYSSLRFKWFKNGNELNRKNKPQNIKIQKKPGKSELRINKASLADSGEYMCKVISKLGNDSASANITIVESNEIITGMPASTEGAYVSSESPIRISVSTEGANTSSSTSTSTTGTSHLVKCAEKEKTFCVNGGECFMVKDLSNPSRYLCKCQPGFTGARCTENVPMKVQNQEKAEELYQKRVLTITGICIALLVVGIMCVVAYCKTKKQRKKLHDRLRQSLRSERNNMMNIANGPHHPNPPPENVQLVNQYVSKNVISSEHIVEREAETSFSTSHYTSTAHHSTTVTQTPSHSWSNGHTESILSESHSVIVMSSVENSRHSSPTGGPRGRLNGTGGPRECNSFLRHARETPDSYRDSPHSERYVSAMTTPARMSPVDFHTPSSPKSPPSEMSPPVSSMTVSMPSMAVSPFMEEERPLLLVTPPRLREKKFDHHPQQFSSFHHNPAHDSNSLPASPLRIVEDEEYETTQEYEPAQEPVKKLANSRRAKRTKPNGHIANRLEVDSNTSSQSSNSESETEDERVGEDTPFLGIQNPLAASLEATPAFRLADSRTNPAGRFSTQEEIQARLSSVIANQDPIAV

As for `O=C1O[C@H](c2ccccc2)[C@H](c2ccccc2)N2[C@H]1[C@@H](C(=O)N1CCCCCCC1)[C@]1(C(=O)Nc3ccc(C#CC4=CCCCC4)cc31)[C@H]2c1ccc(OCCO)cc1`, the composite z-score in experiment [1] worked out at 3.55; in experiment [2], 2.01; in experiment [3] it was 0.917; in experiment [4] it was 0.965; in [5], 1.6; in experiment [6], 2.38. Moreover, the composite z-score in experiment [7] is 1.3; in experiment [9] it was 3.36; in experiment [10] it was 3.42; in [11], 1.53; in experiment [15] it was 3.7; in experiment [17], 1.72. In addition, the figures for the composite z-score in experiment [18], in [19] and in [20] were 1.72, 1.02 and 1.07, respectively. For the same compound, the z-score in experiment [8] is 0.677 (inactive); in experiment [12] it was 0.42 (inactive); in experiment [13] it was -2.08 (inactive); in experiment [14], 2.79 (inactive); in experiment [16], 2.64 (inactive).
As for `O=C1C[C@@](C(=O)NCC(F)(F)F)(c2ccc([N+](=O)[O-])cc2)[C@@H](c2ccc(CO)cc2I)N1C1CCCCC1`, the composite z-score in experiment [1] was -0.0205; in experiment [2] it was 0.95; in [3], -0.0257; in experiment [4], 0.19; in [5], 1.46; in experiment [6] it was 0.811. Further, the composite z-score in [7] is 1.24; in [9] it was 0.414; in experiment [10], -0.0994; in [11], 1.55; in [15], 2.52; in experiment [17] it was 0.0524. In addition, the figures for the composite z-score in experiment [18], in experiment [19] and in [20] were 0.572, 1.09 and 0.0721, respectively. Further, the z-score in experiment [8] is 0.467 (inactive); in [12], -0.732 (inactive); in experiment [13], 0.294 (inactive); in experiment [14], 1.16 (inactive); in [16], -0.426 (inactive).
Turning to `COC(=O)[C@@]1(Cc2ccc(F)cc2)[C@H]2c3cc(C(=O)N(C)C)n(Cc4ccccc4)c3C[C@H]2CN1C(=O)c1ccccc1`, the composite z-score in experiment [1] is -0.0364; in experiment [2] it was -0.267; in experiment [3], 0.0103; in [4], 0.314; in [5] it was 1.58; in experiment [6], 1.32. The composite z-score in [7] came to 0.337; in experiment [9] it was 1.35; in experiment [10], 2.22; in experiment [11], 0.964; in [15] it was 1.73; in [17], 0.318. Further, the composite z-score in experiment [18] is -0.004; in experiment [19], 1.14; in [20], 0.0709. For the same compound, the z-score in [8] is 0.403 (inactive); in experiment [12], 0.428 (inactive); in [13], 1.49 (inactive); in experiment [14], 3.85 (inactive); in experiment [16], -0.466 (inactive).
Turning to `C=CC(=C)[C@H]1Oc2ccccc2S(=O)(=O)N2CCC[C@@H]12`, the composite z-score is 0.289 in [1]; 0.196 in experiment [2]; -0.116 in [3]; -0.185 in experiment [4]; -0.128 in experiment [5]; -0.57 in experiment [6]. Besides, the composite z-score is -0.595 in experiment [7]; 0.303 in experiment [9]; -0.329 in experiment [10]; -1.3 in [11]; -0.562 in experiment [15]; 0.0189 in experiment [17]. Also, the composite z-score in experiment [18] was 0.518; in experiment [19], -0.406; in experiment [20], -0.152. Moreover, the z-score is -0.0188 (inactive) in [8]; -0.946 (inactive) in experiment [12]; -2.71 (inactive) in [13]; -0.601 (inactive) in [14]; -0.504 (inactive) in experiment [16].
For the compound `C=CCC(OC(C)=O)[C@@H]1[C@@H](N(Cc2cccc3ccccc23)C(=O)c2ccc(-c3ccccc3)cc2)c2cc(OCCCO)ccc2N1C(=O)c1ccc2ccccc2c1` (stereo not given in full), the composite z-score in [1] was -0.484; in [2] it was 0.306; in experiment [3], -0.0647; in experiment [4], -0.0203; in experiment [5], 0.104; in [6], 0.148. In addition, the composite z-score in [7] is 0.0031; in experiment [9] it was 0.131; in [10], 0.0722; in experiment [11], 0.833; in experiment [15], 1.76; in experiment [17], -0.0174. For the same compound, the values for the composite z-score in experiment [18], in [19] and in experiment [20] were 0.251, 0.643 and -0.0578, respectively. In addition, the z-score in [8] was -0.0039 (inactive); in experiment [12] it was -0.226 (inactive); in experiment [13], 0.435 (inactive); in experiment [14], 0.009 (inactive); in experiment [16], -0.601 (inactive).
